Assay results published in PubChem BioAssay (NCATS).
Values joined by “and” are separate entries in the source; they are usually repeats but may differ in a detail not shown here. Equal values may be shown once. Values without a mark were called inactive. Inconclusive results are not listed. Active and inactive are the calls of the source. Unless noted, calls follow the shape of the dose curve; as a rule, active = well fitted curve in either direction with a large enough effect (not every such curve was filed as active); inconclusive = small, poorly fitted or top-dose-only effect, or another doubt; inactive = flat fitted curve, though single readings scatter.

Assays:
[1] = AP1 Signaling Pathway (AID 357); conditions: ME-180 AP-1-bla reporter, EGF-induced, beta-lactamase ratio, 5 h; also: % is scaled to controls: 0 for no effect and ±100 for the full control effect
Outline: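 ME-180 cells with beta-lactamase reporter under AP-1 response element, stimulated with EC50 EGF; compounds tested in titration series, 5 h at 37 °C. CCF4 substrate added 2.5 h at room temperature; 460/530 nm emission ratio gave %activity and AC50.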

[2] = molecular target: Cytochrome P450 1A2 (Homo sapiens) (UniProt P05177); assay: p450-cyp1a2 (AID 410; calls by dose curve; also: potency is read from the fitted curve at half-maximal effect;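 as to activity change, negative = inhibition: -100% = full effect of reference inhibitor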); conditions: recombinant CYP1A2, luciferin-ME demethylation, luminescence; series mostly up to 25.6 µM
Chain of Cytochrome P450 1A2 (Homo sapiens) (P05177 whole entry, looked up): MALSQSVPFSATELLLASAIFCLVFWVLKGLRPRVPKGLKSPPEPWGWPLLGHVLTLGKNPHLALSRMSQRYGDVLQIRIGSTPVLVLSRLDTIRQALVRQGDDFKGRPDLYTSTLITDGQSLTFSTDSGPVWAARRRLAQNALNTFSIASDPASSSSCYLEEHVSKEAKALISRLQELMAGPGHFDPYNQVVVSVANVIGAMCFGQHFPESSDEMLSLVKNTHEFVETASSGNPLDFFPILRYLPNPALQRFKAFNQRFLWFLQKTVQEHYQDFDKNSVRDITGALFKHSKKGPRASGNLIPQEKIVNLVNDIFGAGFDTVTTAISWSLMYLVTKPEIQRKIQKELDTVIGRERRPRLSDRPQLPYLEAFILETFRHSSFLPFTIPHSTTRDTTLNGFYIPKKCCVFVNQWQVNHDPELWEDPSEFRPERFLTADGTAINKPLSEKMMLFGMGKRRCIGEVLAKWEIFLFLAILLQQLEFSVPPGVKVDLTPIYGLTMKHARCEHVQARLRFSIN
Outline: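 Inhibition was calculated relative to 57 uM furafylline (full inhibition). The reaction used human CYP1A2 at 20nM with Luciferin-ME at its Km, 100uM, driven by an NADPH-regenerating system for 60 min at room temperature.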

[3] = NFAT Signaling Pathway (AID 444); conditions: Jurkat NFAT-bla M1, carbachol, beta-lactamase ratio, 5 h; at 17.2 µM (top of the series);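 also: carbachol stimulus at about its EC50 of 1 µM final; % is scaled to controls: 0 for no effect and ±100 for the full control effect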
Outline: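 Read-out: CCF4 FRET ratio (460 nm/530 nm) after 1 h RT dye loading, used for %activity and AC50 from titration series. Cells: Jurkat NFAT-β-lactamase/M1 line, treated with compound plus 1 uM carbachol for 5 h, 37 °C.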

[4] = Stat Signaling Pathway (AID 446); conditions: ME-180 SIE beta-lactamase reporter, IL-6 stimulated, 5 h; at 17.2 µM (top of the series);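 also: ME-180 cervical cancer cells given 40 pM IL-6 alongside compound; SIE-controlled beta-lactamase reporter measured as 460/530 nm FRET emission ratio; % is scaled to controls: 0 for no effect and ±100 for the full control effect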
Outline: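 Reporter line: ME-180 cervical carcinoma, SIE-beta-lactamase. Treatment: compound with 40 pM IL-6, 5 hrs, 37 C, in low-serum OPTI-MEM with 10 mM HEPES pH 7.3. Detection: 460/530 nm fluorescence.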

[5] = molecular target: Glucocorticoid receptor (Homo sapiens) (UniProt P04150); assay: GR-GFP Redistribution (AID 450;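 active = compounds whose dose series gives a full or clear partial fitted curve of increased nuclear translocation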; also: potency is read from the fitted curve at half-maximal effect); conditions: U2OS GR-GFP nuclear translocation, laser cytometry, 2 h
Chain of Glucocorticoid receptor (Homo sapiens) (P04150 whole entry, looked up, the tested form may be a part): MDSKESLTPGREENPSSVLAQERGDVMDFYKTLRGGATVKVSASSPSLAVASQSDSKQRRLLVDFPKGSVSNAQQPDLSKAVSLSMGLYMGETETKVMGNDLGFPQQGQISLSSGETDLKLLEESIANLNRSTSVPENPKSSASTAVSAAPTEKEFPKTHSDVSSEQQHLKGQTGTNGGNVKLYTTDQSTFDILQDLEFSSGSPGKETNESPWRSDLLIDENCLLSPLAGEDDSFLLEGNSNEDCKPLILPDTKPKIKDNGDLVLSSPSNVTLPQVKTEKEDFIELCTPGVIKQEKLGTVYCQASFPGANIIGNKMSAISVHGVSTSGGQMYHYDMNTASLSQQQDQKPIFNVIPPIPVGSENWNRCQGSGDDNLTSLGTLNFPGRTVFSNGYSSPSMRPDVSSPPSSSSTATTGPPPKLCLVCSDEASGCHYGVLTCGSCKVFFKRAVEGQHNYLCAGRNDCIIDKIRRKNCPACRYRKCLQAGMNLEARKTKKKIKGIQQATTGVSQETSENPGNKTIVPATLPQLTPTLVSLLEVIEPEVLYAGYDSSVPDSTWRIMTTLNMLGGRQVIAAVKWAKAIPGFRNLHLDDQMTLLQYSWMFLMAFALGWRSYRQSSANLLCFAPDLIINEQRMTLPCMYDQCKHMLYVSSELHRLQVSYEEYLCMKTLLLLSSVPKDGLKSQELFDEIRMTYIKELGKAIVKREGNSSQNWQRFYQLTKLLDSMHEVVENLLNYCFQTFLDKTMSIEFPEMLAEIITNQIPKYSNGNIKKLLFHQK

[6] = molecular target: Glucocorticoid receptor (Homo sapiens) (UniProt P04150); assay: GR-EFC Redistribution (AID 451; calls by dose curve; also: potency is read from the fitted curve at half-maximal effect); conditions: CHO-K1 GR-EFC translocation, beta-gal luminescence, 2 h
Outline: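 Translocation of GR-ED fusion to nuclear EA restores b-gal, read by luminescence after 1 h room-temperature detection. Engineered CHO-K1 biosensor cells, 1,000/well, exposed 2 h at 37 C to titrations up to 46 uM final.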

[7] = molecular target: Mitogen-activated protein kinase 10 (Mus musculus) (UniProt Q61831); assay: JNK3 AlphaScreen Assay (AID 530); conditions: JNK3 lysate, c-Jun phosphorylation; series mostly up to 25.6 µM;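 also: kinase came from lysate of stimulated human HepG2 cells; signal reports phosphorylation of biotinylated GST-cJun 1-79 at Ser73 with 10 µM ATP; % is scaled to controls: 0 for no effect and ±100 for the full control effect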
Outline: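 Room-temperature AlphaScreen kinase assay; pre-activated HepG2 lysate as JNK3 source, biotin-GST-cJun(1-79) substrate, 10 uM ATP, compound 15 min preincubation.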

[8] = molecular target: Lysosomal acid glucosylceramidase (Homo sapiens) (UniProt P04062); assay: Glucocerebrosidase-p2 (AID 348; in the data active = potency below about 10 µM; also: potency is read from the fitted curve at half-maximal effect); conditions: purified GBA, blue fluorogenic substrate, 40 min
Chain of Lysosomal acid glucosylceramidase (Homo sapiens) (P04062 whole entry, looked up): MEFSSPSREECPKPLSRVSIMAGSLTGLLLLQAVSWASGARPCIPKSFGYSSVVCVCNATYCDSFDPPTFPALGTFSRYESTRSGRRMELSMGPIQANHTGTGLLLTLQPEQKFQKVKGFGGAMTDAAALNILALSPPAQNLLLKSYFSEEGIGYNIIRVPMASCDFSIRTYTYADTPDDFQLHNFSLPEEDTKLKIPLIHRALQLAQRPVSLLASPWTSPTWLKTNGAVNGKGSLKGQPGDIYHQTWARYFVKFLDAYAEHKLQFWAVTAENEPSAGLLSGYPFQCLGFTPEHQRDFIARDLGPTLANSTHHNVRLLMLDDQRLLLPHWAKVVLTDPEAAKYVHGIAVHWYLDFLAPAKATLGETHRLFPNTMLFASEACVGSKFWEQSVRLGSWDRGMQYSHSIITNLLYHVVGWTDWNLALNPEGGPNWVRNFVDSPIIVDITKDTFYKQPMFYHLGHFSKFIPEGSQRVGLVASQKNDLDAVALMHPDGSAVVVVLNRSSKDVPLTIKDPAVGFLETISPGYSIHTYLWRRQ
Outline: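 Compounds titrated from 0.6 nM upwards against 0.2 nM enzyme in pH 5.9 citric acid/KH2PO4, taurocholate, tween-20; blue fluorogenic substrate 80 uM, 40 min room temperature, stopped and read Ex 365/Em 440 for AC50.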

[9] = Cell Viability - Jurkat (AID 426;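 active = dose-dependent loss of cell ATP signal giving a full or clear fitted curve, ranked by lower potency value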;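 also: potency is read from the fitted curve at half-maximal effect; cells exposed to compound for 40 hours at 37 °C before ATP read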); conditions: qHTS
Outline: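 Seed 5000 Jurkat E6-1 cells/well; add compound; incubate 40 hr at 37 °C; add CellTiter-Glo; wait 20 min at room temperature; read luminescence. Fit concentration-response with Hill equation for AC50.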

[10] = Cell Viability - N2a (AID 540; active = well fitted curve in the direction sought with a large enough effect; an effect the other way counts as inactive or inconclusive;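 also: potency is read from the fitted curve at half-maximal effect; cells exposed to compound for 40 h at 37 °C; nearly all actives have a fitted effect of over 45% in size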); conditions: N2a mouse neuroblastoma cell viability; activity change, negative = cytotoxicity: at 92.2 µM (top of the series)
Outline: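 First, 1500 N2a cells per well incubate 5 hr at 37 °C; next, compounds are added and incubated 40 hr at 37 °C; finally CellTiter-Glo is added and luminescence read after 20 min, with AC50 derived by Hill modeling.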

[11] = Cell Viability - NIH 3T3 (AID 541; active = well fitted curve in the direction sought with a large enough effect; an effect the other way counts as inactive or inconclusive;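 also: cells exposed to compound for 40 hours; nearly all actives have a fitted effect of over 25% in size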; also: potency is read from the fitted curve at half-maximal effect;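 as to activity change, negative = cytotoxicity: plate controls were DMSO alone for no effect and tamoxifen positive control for full effect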); conditions: NIH 3T3 cell viability, qHTS; activity change, negative = cytotoxicity: at 92.2 µM (top of the series)
Outline: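 AC50 values reflect concentration-dependent loss of intracellular ATP in NIH 3T3 cells after 40 hr treatment in complete culture medium, quantified by luciferase-based luminescence.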

[12] = Cell Viability - HUV-EC-C (AID 542; active = well fitted curve in the direction sought with a large enough effect; an effect the other way counts as inactive or inconclusive;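 also: potency is read from the fitted curve at half-maximal effect; cells exposed to compound for 40 hours; nearly all actives have a fitted effect of over 35% in size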); conditions: HUV-EC-C endothelial cell viability, qHTS; series mostly up to 92.2 µM
Outline: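 Decrease in cellular ATP, quantified by luciferase luminescence, reflects toxicity in normal human vascular endothelial HUV-EC-C cells given compound for 40 hr in complete culture medium. Values are AC50s from concentration-response curves.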

[13] = Cell Viability - H-4-II-E (AID 543; active = well fitted curve in the direction sought with a large enough effect; an effect the other way counts as inactive or inconclusive;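 also: cells exposed to compound for 40 hours; nearly all actives have a fitted effect of over 35% in size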; also: potency is read from the fitted curve at half-maximal effect); conditions: H-4-II-E rat hepatoma viability; series mostly up to 92.2 µM
Outline: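 Here, cytotoxicity is measured in the rat hepatoma line H-4-II-E as loss of intracellular ATP after 40 hr compound treatment, detected by luciferase luminescence.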

[14] = Cell Viability - BJ (AID 421; calls by dose curve;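 also: potency is read from the fitted curve at half-maximal effect; cells exposed to compound for 40 hours at 37 °C before readout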); conditions: BJ fibroblast viability, qHTS
Outline: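 Cytotoxicity as drop in intracellular ATP (CellTiter-Glo, 20 min RT) after 40 hr compound exposure of BJ fibroblasts at 37 °C. Titrations scaled between DMSO and 100 uM tamoxifen, Hill-fitted for AC50.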

[15] = Cell Viability - HepG2 (AID 433; calls by dose curve;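 also: potency is read from the fitted curve at half-maximal effect; cells exposed to compound for 40 hours; potency for ATP loss meaning cytotoxicity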); conditions: qHTS
Outline: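 Cytotoxicity read as ATP loss (CellTiter-Glo luminescence) after 40 hr compound exposure of HepG2, 1500 cells/well, 37 °C. AC50 by Hill equation; 0% set by DMSO, 100% inhibition by 100 uM tamoxifen.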

[16] = Cell Viability - Renal Proximal Tubule (AID 545; active = well fitted curve in the direction sought with a large enough effect; an effect the other way counts as inactive or inconclusive;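 also: cells exposed to compound for 40 hours; 0% = DMSO only and -100% = 100 µM tamoxifen; nearly all actives have a fitted effect of over 40% in size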); conditions: renal proximal tubule cells viability, primary cells of rat origin; activity change, negative = cytotoxicity: at 91.7 µM (top of the series)
Outline: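 Viability taken as intracellular ATP (CellTiter-Glo luminescence) after 40 hr, 37 °C compound treatment of primary proximal tubule cells from rat kidney, 1000 cells/well; Hill-equation fits of qHTS concentration-response data gave AC50.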

Q: Which activity change, negative = inhibition ([1]; at 17.2 µM (top of the series)) does the source give for CCN(CC)C(=O)N1CCN(C)CC1 here?
A: Its activity change, negative = inhibition is 1.31%.

Q: What about the Potency [2] of the same compound?
A: The Potency was “inactive”.

Q: And the activity change, negative = inhibition [3]?
A: The activity change, negative = inhibition was -7.87%.

Q: What about the activity, negative = inhibition [4] of the same compound?
A: The activity, negative = inhibition was 3.22%.

Q: What about the Potency [5] of the same compound?
A: The Potency was over 20.6 µM.

Q: What about the Potency [6] of the same compound?
A: Its Potency is over 20.6 µM.

Q: What about the outcome [7] of the same compound?
A: Its outcome is “inactive”.

Q: With Oc1ccc(Cl)cc1Sc1cc(Cl)ccc1O as the compound, how does the Potency [8] read?
A: Its Potency is over 11.4 µM.

Q: What about the activity change, negative = inhibition ([1]; at 7.69 µM (top of the series)) of the same compound?
A: Its activity change, negative = inhibition is -7.34%.

Q: What about the Potency [2] of the same compound?
A: Its Potency is 3.98 µM (active).

Q: And the Potency [9]?
A: The Potency was 56.7 µM (active).

Q: What about the Potency [5] of the same compound?
A: Its Potency is over 46 µM.

Q: And the Potency [6]?
A: Its Potency is over 9.22 µM.

Q: And the outcome [7]?
A: Its outcome is “inactive”.

Q: And the Potency [10]?
A: The Potency was 31.6 µM (active).

Q: What about the Potency [11] of the same compound?
A: The Potency was 31.6 µM (active).

Q: And the Potency [12]?
A: The Potency was 31.6 µM (active).

Q: And the Potency [13]?
A: The Potency was 39.8 µM (active).

Q: Which activity change, negative = inhibition ([1]; at 17.2 µM (top of the series)) does the source give for CC(=O)OCC(=O)[C@@]12OC(C)(C)O[C@@H]1C[C@H]1[C@@H]3C[C@H](F)C4=CC(=O)C=C[C@]4(C)[C@@]3(F)[C@@H](O)C[C@@]12C here?
A: The activity change, negative = inhibition was -9.69%.

Q: And the activity change, negative = inhibition [3]?
A: The activity change, negative = inhibition was 15.1%.

Q: And the activity, negative = inhibition [4]?
A: The activity, negative = inhibition was -3.28%.

Q: And the Potency [5]?
A: The Potency was 0.00057 µM (active).

Q: For NCCCC[C@H](N[C@@H](CCc1ccccc1)C(=O)O)C(=O)N1CCC[C@H]1C(=O)O, which activity change, negative = inhibition ([1]; at 17.2 µM (top of the series)) is on record?
A: The activity change, negative = inhibition was 3.25%.

Q: What about the activity change, negative = inhibition [3] of the same compound?
A: The activity change, negative = inhibition was -2.99%.

Q: And the activity, negative = inhibition [4]?
A: The activity, negative = inhibition was 4.58%.

Q: What about the Potency [5] of the same compound?
A: The Potency was over 20.6 µM.

Q: What about the Potency [6] of the same compound?
A: The Potency was over 20.6 µM.

Q: What about the outcome [7] of the same compound?
A: Its outcome is “inactive”.

Q: Which activity change, negative = inhibition ([1]; at 17.2 µM (top of the series)) does the source give for CC(=O)OCC(=O)[C@@]1(O)[C@H](C)C[C@H]2[C@@H]3CCC4=CC(=O)C=C[C@]4(C)[C@@]3(F)[C@@H](O)C[C@@]21C here?
A: Its activity change, negative = inhibition is -10.4%.

Q: What about the activity change, negative = inhibition [3] of the same compound?
A: The activity change, negative = inhibition was 29.8%.

Q: What about the activity, negative = inhibition [4] of the same compound?
A: Its activity, negative = inhibition is -9.24%.

Q: Which activity change, negative = inhibition ([1]; at 17.2 µM (top of the series)) does the source give for CC(C)(Oc1ccc(Cl)cc1)C(=O)O here?
A: Its activity change, negative = inhibition is -0.859%.

Q: What about the activity change, negative = inhibition [3] of the same compound?
A: Its activity change, negative = inhibition is 15.7%.

Q: And the activity, negative = inhibition [4]?
A: Its activity, negative = inhibition is -4.02%.

Q: What about the Potency [5] of the same compound?
A: Its Potency is > 20.6 µM and > 46 µM.

Q: And the Potency [6]?
A: The Potency was > 20.6 µM and > 46 µM.

Q: And the outcome [7]?
A: Its outcome is “inactive”.

Q: What does the source list for CC(C)(C)CC(C)(C)c1ccc(OCCOCC[N+](C)(C)Cc2ccccc2)cc1?
A: activity change, negative = inhibition ([1]; at 17.2 µM (top of the series)): -12.6%; Potency [14]: 52.9 µM (active); Potency [9]: 26.8 µM (active); Potency [15]: 57.8 µM (active); activity, negative = inhibition [4]: -2.12%; outcome [7]: inactive; Potency [10]: 5.01 µM (active); activity change, negative = cytotoxicity [11]: -129% (active); Potency [12]: 50.1 µM (active); Potency [13]: inactive; activity change, negative = cytotoxicity [16]: -90% (active)

Q: What does the source list for CCC(NC(C)C)C(O)c1ccc(O)c(O)c1 (centres undefined)?
A: activity change, negative = inhibition ([1]; at 17.2 µM (top of the series)): -6.11%; activity change, negative = inhibition [3]: 3%; activity, negative = inhibition [4]: 1.25%

Q: For O=C(OCCOCCO)c1ccccc1Nc1cccc(C(F)(F)F)c1, which activity change, negative = inhibition ([1]; at 17.2 µM (top of the series)) is on record?
A: Its activity change, negative = inhibition is -27.7%.

Q: What about the activity change, negative = inhibition [3] of the same compound?
A: The activity change, negative = inhibition was -18%.

Q: And the activity, negative = inhibition [4]?
A: Its activity, negative = inhibition is -10.5%.

Q: And the Potency [5]?
A: The Potency was over 20.6 µM.

Q: And the Potency [6]?
A: The Potency was over 20.6 µM.

Q: What about the outcome [7] of the same compound?
A: Its outcome is “inactive”.

Q: Which activity change, negative = inhibition ([1]; at 17.2 µM (top of the series)) does the source give for CN1CCN(CCCN2c3ccccc3Sc3ccc(S(=O)(=O)N(C)C)cc32)CC1 here?
A: Its activity change, negative = inhibition is 16.8%.

Q: And the Potency [2]?
A: Its Potency is 12.6 µM (active).

Q: What about the activity, negative = inhibition [4] of the same compound?
A: The activity, negative = inhibition was 5.77%.

Q: And the Potency [5]?
A: The Potency was over 20.6 µM.

Q: And the Potency [6]?
A: Its Potency is over 20.6 µM.

Q: What about the outcome [7] of the same compound?
A: The outcome was “inactive”.

Q: For O=C1c2ccccc2C(=O)C1c1ccccc1, which activity change, negative = inhibition ([1]; at 17.2 µM (top of the series)) is on record?
A: The activity change, negative = inhibition was -0.252%.

Q: What about the activity change, negative = inhibition [3] of the same compound?
A: The activity change, negative = inhibition was -11.7%.

Q: And the activity, negative = inhibition [4]?
A: Its activity, negative = inhibition is 3.06%.

Q: And the Potency [5]?
A: Its Potency is over 20.6 µM.

Q: And the Potency [6]?
A: Its Potency is over 20.6 µM.

Q: And the outcome [7]?
A: Its outcome is “inactive”.
